# Results as given in PubChem BioAssay (Tox21).
# Values joined by “and” are separate entries in the source; they are usually repeats but may differ in a detail not shown here. Equal entries are not always repeated. Results filed as inconclusive are left out. Entries that show only a call come without a potency. The source holds several records for some structures; these can differ, active in one and inactive in another. Active and inactive are the calls of the source. Calls follow the shape of the dose curve; as a rule, active = well fitted inhibition curve with a large enough effect in the repeat runs; inconclusive = weak or mixed curves; inactive = flat fitted curve, though single readings scatter.
# Target: Voltage-gated inwardly rectifying potassium channel KCNH2 (Homo sapiens) (UniProt Q12809)
# Sequence (Q12809 whole entry, looked up): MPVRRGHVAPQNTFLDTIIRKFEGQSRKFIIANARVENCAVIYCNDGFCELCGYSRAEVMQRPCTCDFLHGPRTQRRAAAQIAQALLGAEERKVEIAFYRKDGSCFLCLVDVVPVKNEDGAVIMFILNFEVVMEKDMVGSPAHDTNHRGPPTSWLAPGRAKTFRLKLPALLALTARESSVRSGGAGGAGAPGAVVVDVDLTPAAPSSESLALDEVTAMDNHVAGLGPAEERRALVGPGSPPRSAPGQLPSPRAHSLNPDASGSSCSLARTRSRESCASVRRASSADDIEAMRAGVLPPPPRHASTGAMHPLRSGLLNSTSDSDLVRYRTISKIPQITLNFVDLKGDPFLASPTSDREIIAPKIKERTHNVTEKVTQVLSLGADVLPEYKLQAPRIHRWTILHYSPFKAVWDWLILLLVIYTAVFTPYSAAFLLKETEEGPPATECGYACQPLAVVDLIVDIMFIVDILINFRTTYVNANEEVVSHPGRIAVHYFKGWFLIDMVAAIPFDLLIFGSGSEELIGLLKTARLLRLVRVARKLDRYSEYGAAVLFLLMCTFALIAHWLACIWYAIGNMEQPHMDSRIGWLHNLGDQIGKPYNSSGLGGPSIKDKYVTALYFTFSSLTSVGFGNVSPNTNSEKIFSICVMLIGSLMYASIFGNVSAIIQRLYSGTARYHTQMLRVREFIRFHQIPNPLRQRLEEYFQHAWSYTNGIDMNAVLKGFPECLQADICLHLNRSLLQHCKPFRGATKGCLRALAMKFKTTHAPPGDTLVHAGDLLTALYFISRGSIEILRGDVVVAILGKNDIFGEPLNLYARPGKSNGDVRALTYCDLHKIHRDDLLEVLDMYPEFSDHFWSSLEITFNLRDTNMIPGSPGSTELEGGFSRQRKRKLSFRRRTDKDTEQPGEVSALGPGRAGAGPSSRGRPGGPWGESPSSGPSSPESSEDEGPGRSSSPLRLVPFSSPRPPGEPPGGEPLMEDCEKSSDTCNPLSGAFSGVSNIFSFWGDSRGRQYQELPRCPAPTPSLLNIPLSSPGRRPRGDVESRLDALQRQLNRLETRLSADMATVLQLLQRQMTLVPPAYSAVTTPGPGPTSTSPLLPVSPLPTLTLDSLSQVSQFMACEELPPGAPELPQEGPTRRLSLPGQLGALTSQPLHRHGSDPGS
# Assay: Human Ether-a-go-go-Related Gene (hERG) channel small molecule antagonists: fluorescence cell-based qHTS assay (AID 1671200); also: nearly all actives have a fitted effect of over 50% in size
# Conditions: hERG-U2OS cells, FluxOR thallium flux fluorescence; series mostly up to 76.8 µM; activity change, negative = inhibition: at the top concentration
# Summary of the method: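 Measured: Tl+ flux via fluorescence (480/540 nm) in hERG-expressing U2OS cells after 1 h dye loading at room temperature.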
# Potency is read from the fitted curve at half-maximal effect.
Structure (SMILES),Potency,"activity change, negative = inhibition"
Nc1cc(-c2ccncc2)c[nH]c1=O,inactive,–
Oc1ccc(OCc2ccccc2)cc1,inactive,–
CCOC(=O)C1OC1c1ccccc1 (stereo unspecified),inactive,–
O=C(O)c1ccc([N+](=O)[O-])cc1,inactive,–
Cc1cc(=O)[nH]c(C(C)C)n1,inactive,–
NC(=O)/N=N/C(N)=O,inactive,–
CCCCCCCCCCCCOCC1CO1 (stereo unspecified),inactive,–
O=S(=O)(O)CCS,inactive,–
O=C(O)c1cc(-c2ccccc2)nc2ccccc12,inactive,–
OC1CCCC1,inactive,–
COC(=O)c1ccccc1O,inactive,–
Cc1ccc(N)c(S(=O)(=O)O)c1,inactive,–
CCCCOCCOCCOC(=O)CCCCC(=O)OCCOCCOCCCC,inactive,–
CCCCC(CC)COC(C)=O (stereo unspecified),inactive,–
Cc1cc(Cc2ccc(N)c(C)c2)ccc1N,inactive,–
NCCc1ccc(O)c(O)c1,inactive,–
C=C(C#N)C(=O)OCC,inactive,–
O=[N+]([O-])C(CO)(CO)CO,inactive,–

Structure (SMILES),Potency,"activity change, negative = inhibition"
NS(=O)(=O)c1cc2c(cc1Cl)NC=NS2(=O)=O,inactive,–
CCOC(=O)/C=C\C(=O)OCC,inactive,–
CC(C)(N=C=O)c1cccc(C(C)(C)N=C=O)c1,inactive,–
CC[Si](OC(C)=O)(OC(C)=O)OC(C)=O,inactive,–
C=C(C)C(=O)OCCCCCCCCCCCC,inactive,–
C=C(C)C(=O)OCCC[Si](OC)(OC)OC,inactive,–
COCC(C)O (stereo unspecified),inactive,–
O=C1CCCCC1,inactive,–
CCCCCCCCCCCCN,inactive and 12.3 µM (active),–
CC1CC(OC(=O)c2ccccc2O)CC(C)(C)C1 (stereo unspecified),–,-9.51% (inactive)
O=Nc1ccc(O)cc1,inactive,–
CC1(C)O[C@@H]2C[C@H]3[C@@H]4C[C@H](F)C5=CC(=O)CC[C@]5(C)[C@H]4[C@@H](O)C[C@]3(C)[C@]2(C(=O)CO)O1,inactive,–
C[C@@H]1O[C@@H](OC[C@H]2O[C@@H](Oc3c(-c4ccc(O)c(O)c4)oc4cc(O)cc(O)c4c3=O)[C@H](O)[C@@H](O)[C@@H]2O)[C@H](O)[C@H](O)[C@H]1O,inactive,–
Clc1ccc(Cl)c(Cl)c1Cl,inactive,–
CC(C)Cc1ccccc1,inactive,–
OCC#CCO,inactive,–
O=C(c1cc(O)c(O)c(O)c1)c1ccc(O)c(O)c1O,inactive,–
C=C(C)C(=O)OCCCCCC,inactive,–
